According to PubChem BioAssay AID1159580 (chemical genetic matrix, 2015):
“And” between values parts separate entries of the source, which are not always exact repeats. Equal entries are not always repeated. Hit rate of the full screen: of about 5,500 compounds, about 2,000 (36%) were called active. Roughly 18% stayed inconclusive and do not appear here. Rule as the data show it: active = normalized growth mostly below about 0.91 (no sharp cut-off); inconclusive = no clear call, values can overlap the other calls; inactive = mostly above about 0.92. This is one part of the list.

Experiment: chemical genetic growth profiling, strain panel (AID 1159580);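 also: tested at 20 µM; growth read once vehicle control cultures reached saturation at 30 °C; 1 = growth at the plate median or of vehicle wells; lower values mean less growth of the strain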
Details: S. cerevisiae deletion strains, growth OD

Measured: normalized growth

Cc1ccc(C(=O)c2ccc(CC(=O)O)n2C)cc1
inactive: locus YAL021C, strain ccr4, hits give low values 1.03 | locus YAL026C, strain drs2, hits give low values 1.02 | locus YAL030W, strain snc1, hits give low values 1.01 | locus YBL061C, strain skt5, hits give low values 1.01 | locus YBR009C, strain hhf1, hits give low values 0.973 | locus YBR021W, strain FUR4, hits give low values 1.01 | locus YBR023C, strain chs3, hits give low values 1 | locus YBR229C, strain ROT2, hits give low values 1 | locus YBR231C, strain swc5, hits give low values 1.02 | locus YBR279W, strain paf1, hits give low values 1 | locus YCL011C, strain gbp2, hits give low values 0.999 | locus YCL016C, strain dcc1, hits give low values 0.996 | locus YCL029C, strain bik1, hits give low values 0.968 | locus YCL061C, strain MRC1, hits give low values 0.995 | locus YCL069W, strain vba3, hits give low values 0.986 | locus YCR088W, strain abp1, hits give low values 1 | locus YDL005C, strain med2, hits give low values 1.03 | locus YDL035C, strain GPR1, hits give low values 1.01 | locus YDL040C, strain nat1, hits give low values 1.01 | locus YDL074C, strain BRE1, hits give low values 1.01 | locus YDL101C, strain DUN1, hits give low values 1.01 | locus YDL134C, strain PPH21, hits give low values 0.996 | locus YDL185W, strain tfp1, hits give low values 0.977 | locus YDL192W, strain arf1, hits give low values 0.98 | locus YDR001C, strain nth1, hits give low values 1 | locus YDR069C, strain doa4, hits give low values 0.999 | locus YDR101C, strain arx1, hits give low values 0.985 | locus YDR137W, strain rgp1, hits give low values 1 | locus YDR150W, strain NUM1, hits give low values 1.01 | locus YDR159W, strain sac3, hits give low values 0.956 | locus YDR162C, strain NBP2, hits give low values 0.995 | locus YDR195W, strain ref2 1.03 | locus YDR297W, strain sur2, hits give low values 0.991 | locus YDR318W, strain mcm21, hits give low values 0.956 | locus YDR334W, strain swr1, hits give low values 1.01 | locus YDR335W, strain msn5, hits give low values 1.01 | locus YDR388W, hits give low values 0.972 | locus YDR392W, strain spt3, hits give low values 0.88 | locus YDR502C, strain sam2, hits give low values 0.97 | locus YEL003W, strain gim4, hits give low values 1.01 | locus YEL037C, strain rad23, hits give low values 0.999 | locus YEL061C, strain CIN8 (second series), hits give low values 0.999 | locus YEL061C, strain CIN8, hits give low values 0.998 | locus YER015W, strain faa2, hits give low values 1.01 | locus YER016W, strain bim1, hits give low values 0.999 | locus YER110C, hits give low values 0.969 | locus YER111C, strain swi4, hits give low values 1.01 | locus YER155C, strain BEM2 (second series), hits give low values 0.957 | locus YER155C, strain BEM2, hits give low values 0.996 | locus YER167W, strain BCK2, hits give low values 0.998 | locus YFR010W, strain ubp6, hits give low values 0.997 | locus YGL078C, strain dbp3, hits give low values 0.977 | locus YGL086W, strain mad1, hits give low values 0.985 | locus YGL167C, strain pmr1, hits give low values 1.01 | locus YGL173C, strain kem1, hits give low values 0.985 | locus YGL227W, strain vid30, hits give low values 1 | locus YGL240W, strain doc1, hits give low values 1.01 | locus YGL248W, strain PDE1, hits give low values 1.02 | locus YGL253W, strain hxk2, hits give low values 0.992 | locus YGR078C, strain PAC10, hits give low values 1 | locus YGR135W, strain pre9, hits give low values 0.97 | locus YGR229C, strain SMI1, hits give low values 1.01 | locus YGR252W, strain gcn5, hits give low values 0.975 | locus YHR013C, strain ard1, hits give low values 1.03 | locus YHR027C, strain rpn1, hits give low values 1.01 | locus YHR030C, strain SLT2, hits give low values 1 and 0.957 | locus YHR079C, strain IRE1 (second series), hits give low values 0.964 | locus YHR079C, strain IRE1, hits give low values 0.976 | locus YHR094C, strain hxt1, hits give low values 0.973 | locus YHR129C, strain ARP1, hits give low values 1 | locus YHR142W, strain chs7, hits give low values 1.02 | locus YHR200W, strain rpn10, hits give low values 0.979 | locus YIL066C, strain RNR3, hits give low values 1 | locus YIL073C, strain SPO22, hits give low values 0.924 | locus YIL125W, strain kgd1, hits give low values 0.985 | locus YIR030C, strain dcg1, hits give low values 0.978 | locus YJL092W, strain hpr5, hits give low values 1.02 | locus YJL095W, strain BCK1 (second series), hits give low values 1.02 | locus YJL095W, strain BCK1, hits give low values 1.01 and 0.969 | locus YJL115W, strain asf1, hits give low values 1.03 | locus YJL129C, strain trk1, hits give low values 1.02 | locus YJL134W, strain LCB3, hits give low values 1 | locus YJL154C, strain vps35, hits give low values 1.01 | locus YJL164C, strain tpk1, hits give low values 0.997 | locus YJL166W, strain qcr8, hits give low values 1.02 | locus YJL168C, strain set2, hits give low values 0.975 | locus YJL187C, strain SWE1 (second series), hits give low values 1 | locus YJR043C, strain POL32, hits give low values 0.995 | locus YJR066W, strain TOR1, hits give low values 0.929
